An excerpt weighted towards active compounds, which were near 4.1% of everything screened.
DAX1 inh-1 = DAX1 (NR0B1) inhibitors, primary screen, cell-based, HEK293, Gal4-DAX1, luciferase luminescence. HEK293 Gal4-DAX1 luciferase reporter. AID 504766, 2011. Nuclear receptor subfamily 0 group B member 1 (Homo sapiens), P51843. inhibition, % at 6.75 µM. 340,000 tested, 0.99% active;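 active = inhibition above the mean over all tested compounds plus 3 SD, cut at about 4.2% in these data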;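 note: 0% = DAX1-transfected cells with DMSO and 100% = empty-vector control cells with DMSO; inhibition shows as a rise in luminescence from relieved DAX1 repression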
Target sequence (P51843 207-470 limits assumed): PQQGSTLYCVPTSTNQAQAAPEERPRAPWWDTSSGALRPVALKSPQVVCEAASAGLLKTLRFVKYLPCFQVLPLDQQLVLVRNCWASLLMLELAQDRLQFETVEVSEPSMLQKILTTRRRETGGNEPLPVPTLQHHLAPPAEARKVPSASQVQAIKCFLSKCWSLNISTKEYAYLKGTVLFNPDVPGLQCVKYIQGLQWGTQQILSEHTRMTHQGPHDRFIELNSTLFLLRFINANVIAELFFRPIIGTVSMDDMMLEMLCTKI
ssDAF-12 act = S. stercoralis DAF-12 nuclear receptor activators, primary screen, cell-based, luminescence, HEK293, GRIP1 co-expression, lit1-tk-luc; Nuclear hormone receptor DAF-12 (Strongyloides stercoralis); HEK293 ssDAF-12/GRIP1 lit1-tk-luc reporter; % of 3 µM dafachronic acid response; activation, % at 6.8 µM; 370,000 tested, 1% active;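 active = activation above the mean over all tested compounds plus 3 SD, cut at about 0.9% in these data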;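 note: 0% = DMSO-only wells and 100% = 3 µM delta7-dafachronic acid wells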
DAX1 inh-2 = DAX1 (NR0B1) inhibitors on StAR promoter, primary screen, cell-based, luminescence, SF-1 (NR5A1), full-length DAX-1. HEK293T StAR-luciferase reporter, SF-1/DAX-1 repression relief. inhibition, % at 6.8 µM. 370,000 tested, 1.1% active. AID 652010, 2013;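 active = inhibition above the mean over all tested compounds plus 3 SD, cut at about 3.6% in these data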;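 note: 0% = DAX-1 cells with DMSO and 100% = cells lacking DAX-1 with DMSO; higher inhibition means more luminescence from relief of DAX-1 repression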
hcDAF-12 act = H. contortus DAF-12 nuclear receptor activators, primary screen, cell-based, luminescence, HEK293, lit1-tk-luc reporter | 370,000 tested, 1.4% active | AID 652067, 2013 | HEK293 hcDAF-12 lit1-tk-luc reporter; 0% DMSO, 100% Δ7-dafachronic acid | activation, % at 6.8 µM;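 active = activation above the mean of all tested compounds plus 3 SD, cut at about 5.5% in these data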;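 note: 100% = response to 3 µM Δ7-dafachronic acid high control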
hgDAF12 agonist = H. glycines DAF-12 receptor agonists, primary screen, cell-based, luminescence, HEK293, GAL4 fusion, UAS-luciferase; Nuclear hormone receptor DAF-12 (Heterodera glycines), GAL4 fusion; HEK293 GAL4-hgDAF12 UAS-luciferase reporter, agonist luminescence; normalized to butyrate control; activation, % at 6.8 µM; 370,000 tested, 1.8% active; AID 687014, 2013;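 active = activation above a cutoff set at the mean of all screened compounds plus 3 SD, cut at about 10% in these data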;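 note: 0% = DMSO wells and 100% = sodium butyrate wells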
hgDAF12 ag = H. glycines DAF-12 receptor agonists, confirmation, cell-based, luminescence, HEK293, GAL4-LBD fusion | activation, % at 6.8 µM | 3,300 tested, 80% active | HEK293 GAL4-hgDAF12 luciferase reporter, agonist mode; percent of butyrate response | shares compounds with hgDAF12 agonist;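 active = mean activation over triplicate wells above the hit cutoff derived from the earlier primary screen, cut at about 11% in these data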;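 note: 0% = DMSO low control and 100% = 2 mM sodium butyrate high control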
LXRb DAF12 ctr = LXR agonists, Gal4 luciferase reporter, confirmation, counter-screen for hgDAF-12 agonist project, cell-based, luminescence, HEK293, H. glycines campaign; shares compounds with hgDAF12 agonist; 24 h; activation, % at 6.8 µM; 3,300 tested, under 10 active;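 active = mean activation of the triplicate above a set limit carried over from the primary screen, none filed active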
* = called active by the depositor; nt = not tested or not shown.

SMILES	DAX1 inh-1	ssDAF-12 act	DAX1 inh-2	hcDAF-12 act	hgDAF12 agonist	hgDAF12 ag	LXRb DAF12 ctr
O=C(NCCc1ccccc1)Nc1ccc2c(c1)OCO2	2	1	3	3	16*	17*	1
O=C(NN=C1C2CC3CC(C2)CC1C3)c1ccncc1	1	-1	0	2	0	nt	nt
Cc1cc(C)nc(NC(=S)NC(=O)c2ccccc2F)n1	nt	-1	0	1	1	nt	nt
CCN1Cc2nnn(Cc3ccccc3)c2-c2cc(N3CCCC3)ccc2S1(=O)=O	nt	-2	0	-3	1	nt	nt
O=C(Nc1cnc2ccccn2c1=O)c1ccc(Cl)cc1Cl	0	0	4.4*	5	16*	5	0
Oc1ccc(-c2cn3ccccc3n2)cc1	2	1	2	4	13*	15*	1
O=C(c1cc(-c2ccc(Br)cc2)on1)N1CCCC1	2	1	3	4	19*	15*	1
O=C(Nc1nccs1)c1ccc(-c2ccc([N+](=O)[O-])cc2)o1	0	0	2	4	18*	12*	1
FC(F)(F)c1ccc(Nc2nnnc3ccccc23)cc1	1	-1	0	-2	3	nt	nt
O=Nc1c(-c2c(O)[nH]c3cc(Br)ccc23)[nH]c2ccccc12	0	0	0	2	2	nt	nt
O=C(Nc1ccc2c(c1)CCC2)c1cccs1	1	1.2*	3	3	16*	17*	1
C[C@@H]1CN([C@@H](C)CO)C(=O)CCCn2cc(nn2)CO[C@H]1CN(C)C(=O)Nc1ccnc(N2CCOCC2)c1	nt	-1	0	-1	-2	nt	nt
Cc1ccccc1C(=O)O/N=C(\N)c1ccncc1	1	0	2	3	15*	13*	1
Cc1ccc(S(=O)(=O)N2CCN(CC(=O)N(CC(C)C)c3c(N)n(CC(C)C)c(=O)[nH]c3=O)CC2)c(C)c1	0	-1	1	-2	-3	nt	nt
Fc1cccc2sc(Nc3nc4cc5c(cc4s3)OCO5)nc12	1	1.1*	3	6.3*	16*	14*	1
CCOC(=O)CC[C@@]1(C(=O)OCC)C[C@@H](CC(=O)N2CCN(C(=O)c3ccco3)CC2)C(=O)N2CCCC=C21	nt	-1	0	1	-1	nt	nt
O=C(COC(=O)c1cccc(S(=O)(=O)N2CCCCC2)c1)NCc1ccccc1	0	-1	1	0	1	nt	nt
CN1NC(=O)c2ccccc2NC1=S	nt	0	-1	1	-1	nt	nt
Cc1ccc(C(=O)Nc2ccc(-c3csc(C)n3)cc2)cc1	0	-1	1	0	9	nt	nt
CC1(c2ccc3ccccc3c2)NC(=O)N(CC(=O)N2CCCC(C(F)(F)F)C2)C1=O (stereo unspecified)	-1	0	-2	-1	-4	nt	nt
Cc1ccc(S(=O)(=O)/N=C(/NC(=S)Nc2cccc(C)c2)c2ccccc2)cc1	2	1	1	4	7	nt	nt
O=S1(=O)CC2c3ccccc3CN2CN1C1CCCC1 (stereo unspecified)	nt	0	0	2	0	nt	nt
CC1CCN(C(=S)NCCc2ccccc2)CC1	1	0	2	3	14*	11*	1
COC(=O)C1=C(C)N(Cc2ccc(C(F)(F)F)cc2)C(=NCc2ccc(OC)cc2)NC1c1ccccc1C(F)(F)F (stereo unspecified)	nt	-1	-1	2	1	nt	nt
CCCSc1nc2cc(C)c(C)cc2n1CC(O)CO (stereo unspecified)	-1	-1	0	0	4	nt	nt
SMILES	DAX1 inh-1	ssDAF-12 act	DAX1 inh-2	hcDAF-12 act	hgDAF12 agonist	hgDAF12 ag	LXRb DAF12 ctr
Nc1ccc(-c2nc3ccccc3s2)cn1	2	1	2	5	14*	20*	1
CCCCc1ccc(Nc2ncnc3nc[nH]c23)cc1	2	0	3	3	13*	8	0
Nc1ccc(N=Nc2ccccc2)c(N)n1	1	-1	4.1*	3	16*	13*	0
CCOC(=O)N1CCC(NC(=O)c2cc3ccccn3n2)CC1	0	-2	1	-1	16*	-1	0
COc1ccc(C(=O)CSc2cc(C)[nH]c(=O)n2)cc1	1	1	3.7*	5	14*	11*	0
CC1=C2NC(N)=[N+](Cc3ccc4c(c3)OCO4)CC2n2c(=O)n(-c3ccccc3)c(=O)n2C1 (stereo unspecified)	nt	-2	0	-2	0	nt	nt
Cc1ccc(Nc2ncccc2C(N)=O)cc1	2	0	3	4	14*	13*	1
Cc1ccc(NC(=O)CSCc2ccc(F)cc2)cc1	-1	-1	2	3	14*	10	0
CO/C(N)=C(\C#N)N=Cc1ccccc1Cl	1	1	2	1	14*	3	0
O=c1[nH]c(NCCO)nc2c1C1(CCCC1)Cc1ccccc1-2	1	-1	0	-1	0	nt	nt
COc1cccc(-c2coc3c(C)c4oc(=O)c(CCC(=O)O)c(C)c4cc23)c1	2	-1	0	-2	-5	nt	nt
O=C(c1cc(-c2ccccc2)on1)N1CCCCCC1	1	0	2	4	13*	15*	1
CN(C)c1ccc(/C=C/C(=O)c2ccc(O)cc2)cc1	5.5*	0	3.7*	4	19*	14*	1
Fc1ccc(-c2cnn3c(-c4ccncc4)ccnc23)cc1	3	1	2	3	16*	18*	1
COc1cc(NC(=O)c2ccccc2)c(C)cc1NC(=O)CSc1nnc(-c2cnccn2)n1-c1ccc(C)cc1	nt	-1	-2	-1	-3	nt	nt
Cn1ccnc1SCC(=O)c1ccc(OC(F)F)cc1	3	-1	0	1	5	nt	nt
COc1ccc(C(=O)c2cc3cccc(OC)c3o2)cc1	3	-1	3	1	19*	14*	1
NC(=S)N1OC[C@@H]2COc3ccc4ccccc4c3[C@@H]21	1	-1	-1	3	21*	8	0
COC(C(=O)N/N=C(\C)c1ccc(O)cc1)c1ccccc1 (stereo unspecified)	0	1	1	5	14*	1	0

Screening data: PubChem BioAssay, The Scripps Research Institute Molecular Screening Center
